PLC-beta3 inh – human PLC-beta3 inhibitors, primary screen, biochemical, fluorescence. 1-phosphatidylinositol 4,5-bisphosphate phosphodiesterase beta-3 (Homo sapiens), Q01970. 370,000 tested, 0.18% active. AID 720704, 2013. Purified PLC-beta3, fluorogenic substrate. inhibition, % at 12.2 µM; in the data active = inhibition above about 11%
KLK7 zymogen act – proKLK7 zymogen activators, primary screen, biochemical, fluorescence intensity | Kallikrein-7 (Homo sapiens), P49862 | purified proKLK7, EDANS-DABCYL substrate fluorescence; 100% is mature enzyme control, 0% vehicle | activation, % at 7 µM | 370,000 tested, 0.9% active | AID 652039, 2013;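 active = activation above the mean of all tested compounds plus 3 SD, computed per campaign excluding outliers beyond control limits, cut at about 13% in these data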
ADAM17 inh – ADAM17 inhibitors, primary screen, biochemical, QFRET; Disintegrin and metalloproteinase domain-containing protein 17 (Homo sapiens), P78536; recombinant ADAM17, EDANS/DABCYL FRET peptide cleavage; inhibition, % at 6.95 µM; 370,000 tested, 0.83% active; AID 720648, 2013;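 active = inhibition above the mean of compounds lying between control limits plus 3 SD, set per campaign, cut at about 8.5% in these data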
PLCg1 inh – PLC-gamma1 enzyme inhibitors, primary screen, biochemical, fluorescence, purified enzyme | 1-phosphatidylinositol 4,5-bisphosphate phosphodiesterase gamma-1 (Homo sapiens), P19174 | inhibition, % at 12.2 µM | fluorogenic substrate | 370,000 tested, 0.84% active; in the data active = inhibition above about 9.5%
HGIII-sPLA2 inh – human group III sPLA2 inhibitors, primary screen, biochemical, QFRET, BODIPY PC-A2 liposome substrate. Group 3 secretory phospholipase A2 (Homo sapiens), Q9NZ20. 370,000 tested, 0.56% active. inhibition, % at 12.2 µM. QFRET BODIPY PC-A2 liposome hydrolysis, fluorescence. AID 743126, 2013;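 active = inhibition above mean plus 3 SD of compounds lying within the high and low control bounds, cut at about 19% in these data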
ADAM10 inh – human ADAM10 inhibitors, primary screen, biochemical, QFRET, HTS; recombinant ADAM10, EDANS/DABCYL FRET peptide cleavage, 3 h; AID 720582, 2013; Disintegrin and metalloproteinase domain-containing protein 10 (Homo sapiens), O14672; inhibition, % at 7 µM; 370,000 tested, 0.62% active;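 active = inhibition above a per-campaign cutoff equal to the mean of compounds falling between control-based bounds plus 3 SD, cut at about 20% in these data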
Of the large screens only hits and unclear results are named; the others gave an inactive call. Only some compounds are listed: those with a hit (about 3.4% of all), similar ones and a draw of the others.

CCCC[C@@H]1C(=O)N2N=Cc3ccccc3[C@H]2N2N=Cc3ccccc3[C@@H]12	none
CN(c1ccccc1)c1ccc(/C=C(/CCC(=O)O)c2nc3ccccc3s2)cc1[N+](=O)[O-]	HGIII-sPLA2 inh 19.9
Cc1cccc(N=NC(=S)NNc2cccc(C)c2)c1	HGIII-sPLA2 inh 26.5
CC(C)CN1C(=O)C[C@]2(C(=O)N(C)c3ccc(NC(=O)C(C)(C)C)cc32)C1c1ccccc1 (stereo partly drawn)	none
O=C(NCc1ccccc1Cl)O[C@H]1CC[C@@]23CCCN2C(=O)CCC[C@H]3C1	none (no result: KLK7 zymogen act)
CC(O)c1nc2ccccc2n1CCCCOc1ccccc1 (stereo not drawn)	none
COc1ccc(NC(=O)Nc2ccc3c(c2)C(=O)N([C@H](C)CO)C[C@H](C)[C@@H](CN(C)Cc2ccc(Cl)c(Cl)c2)OCCCC[C@@H](C)O3)cc1	ADAM10 inh 21.2
Oc1ccc(Br)cc1-c1nc2cnccn2c1NC1CCCC1	KLK7 zymogen act 49.3
Oc1ccc(Cl)cc1Cc1cc(Cl)ccc1O	ADAM10 inh 25.6
O=C(O)CCCCCn1c(SCC(=O)c2ccc(O)c(O)c2)nc2ccsc2c1=O	PLCg1 inh 11.1
CCC(=O)N1CCC(C(=O)NC2CCCc3ccccc32)CC1 (stereo not drawn)	none
COc1cc(CNc2ccc3[nH]c(=O)[nH]c3c2)ccc1OCc1ccccc1C	none
C[C@@H]1CN([C@H](C)CO)C(=O)Cc2cc(NC(=O)Nc3ccccc3)ccc2O[C@@H]1CN(C)Cc1ccc2c(c1)OCO2	ADAM10 inh 20.5
Cc1ccc(Cn2c(SCC(=O)N3CC(=O)Nc4ccccc43)nc3ccccc3c2=O)cc1	ADAM17 inh 8.9
CC(C)(C)NC(=O)COC(=O)c1ccccc1C(=O)c1ccccc1	none
COc1ccc(CNc2nc(NCc3ccc(OC)c(OC)c3)n(C(=O)c3cccs3)n2)cc1OC	KLK7 zymogen act 199.4
OC(CSc1ccc(F)cc1)CN1CCN(c2ccccc2)CC1 (stereo not drawn)	none
C[C@H]1CN([C@@H](C)CO)C(=O)c2cccc(NC(=O)Nc3ccc(C(F)(F)F)cc3)c2O[C@@H]1CN(C)C(=O)Nc1ccc(F)cc1	ADAM10 inh 23.3
Cc1cc(N2CCN(CC(C)(C)O)C[C@@H]2C)ccc1N1CCN(Cc2ccccc2)[C@H](C)C1	none
Cc1ccc(C(=O)c2ccccc2C(=O)OCC(=O)NCC2CCCO2)cc1 (stereo not drawn)	none
CCN1C(=O)[C@H]2[C@H]3CN=C(SCC(=O)c4ccccc4)N3[C@@](CC)(C(=O)OC)[C@H]2C1=O	none
C[C@H](CO)N1C[C@H](C)[C@@H](CN(C)C(=O)Nc2ccc(C(F)(F)F)cc2)Oc2ccc(NC(=O)Nc3ccc(C(F)(F)F)cc3)cc2C1=O	ADAM17 inh 12.8, ADAM10 inh 25.8
CC1(C)Oc2cc(N)c([N+](=O)[O-])cc2O1	PLCg1 inh 32.5
COc1ccc(S(=O)(=O)N(C)C[C@H]2Oc3ccc(NC(=O)Nc4ccc(C(F)(F)F)cc4)cc3C(=O)N([C@H](C)CO)C[C@@H]2C)cc1	ADAM17 inh 11.5, ADAM10 inh 29.1
CC(C)(C)C(=O)NC(=S)NNC(=O)c1ccc(Cl)cc1Cl	HGIII-sPLA2 inh 42.0
O=C(NCc1ccccc1F)c1ccc(S(=O)(=O)Nc2cccc(C(F)(F)F)c2)cc1	none
Cc1cc(C)c(C)c(OCC(=O)NCC2CCCO2)c1 (stereo not drawn)	PLCg1 inh 12.1
C[C@H](CO)N1C[C@H](C)[C@@H](CN(C)C(=O)Nc2ccc(C(F)(F)F)cc2)Oc2c(NC(=O)Nc3ccc(C(F)(F)F)cc3)cccc2C1=O	ADAM17 inh 11.6, ADAM10 inh 28.6
O=C1C(=Cc2cn(-c3ccccc3)nc2-c2ccc(OCc3ccccc3)cc2)SC(=S)N1CCS(=O)(=O)O	ADAM10 inh 29.2

High-throughput results from PubChem BioAssay.
